Data published in PubChem BioAssay.
A number with no mark means an inactive call.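 How the source made its calls: active means compounds whose cell count with miR-34 switched on is under 0.7 times the count with it off; inactive means the rest.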 Numbered stars: 1 amine (or outer) side, 2 acyl side, 3 side chain; on linkers, the order of the positions; unused ones are H or OH. Bridge positions count the residues as written; N and C are the ends. Square brackets hold non-standard residues; d marks the D form. Peptide text beside a SMILES is read from it. I, II: the chains in the order shown. Actinocin(9to1) = Cc1c2oc3c(C)ccc(C(=O)[*:1])c3nc-2c(C(=O)[*:2])c(N)c1=O; NMeV = CN[CH](C(=O)O)C(C)C; Sar = CNCC(=O)O

Experiment: viability loss with induced miR-34 in A549 – imaging, A549 dox-inducible miR-34, nuclei and caspase counts, primary screen (AID 1347080); further: test concentration not given here
Conditions: A549 miR-34 inducible, Hoechst nuclei count, 48 h; stronger effect = lower value; cell number ratio, induced over uninduced

Q: With `C#C[C@]1(OC(C)=O)CCC2C3CCC4=C/C(=N/O)CCC4C3CC[C@@]21CC` (stereo partly drawn) as the compound, how does the fold change read?
A: 0.914

Q: With `CC(=O)O[C@]1(C(C)=O)CCC2C3C=C(Cl)C4=CC(=O)CC[C@]4(C)C3CC[C@@]21C` (stereo partly drawn) as the compound, how does the fold change read?
A: 0.904

Q: With `N[C@H](Cc1cc(I)c(Oc2ccc(O)c(I)c2)c(I)c1)C(=O)O` as the compound, how does the fold change read?
A: 0.92

Q: With `COCC1=C(C(=O)OC(C)OC(=O)OC(C)C)N2C(=O)[C@@H](NC(=O)/C(=N/OC)c3csc(N)n3)[C@H]2SC1` (stereo partly drawn) as the compound, how does the fold change read?
A: 0.924

Q: Which fold change does the source give for `CCCCCCCCCCC[C@@H](C[C@H]1OC(=O)[C@H]1CCCCCC)OC(=O)[C@@H](CC(C)C)NC=O` here?
A: 0.887

Q: With `Cc1c2oc3c(C)ccc(C(=O)OC(C)C4NC(=O)C(C(C)C)N(C)C(=O)CN(C)C(=O)C5CCCN5C(=O)C(C(C)C)NC4=O)c3nc-2c(C(=O)OC(C)C2NC(=O)C(C(C)C)N(C)C(=O)CN(C)C(=O)C3CCCN3C(=O)C(C(C)C)NC2=O)c(N)c1=O` (stereo not drawn) (I: cyclo([Sar][NMeV]TVP) / II: cyclo([Sar][NMeV]TVP); linker I:3-II:3 via Actinocin(9to1); configuration not given here) as the compound, how does the fold change read?
A: 0.996

Q: With `OC[C@H]1OC([S-])[C@H](O)[C@@H](O)[C@@H]1O.[Au+]` (stereo partly drawn) as the compound, how does the fold change read?
A: 0.865

Q: For `NC(Cc1c[nH]c2ccccc12)C(=O)O` (stereo not drawn), which fold change is on record?
A: 0.933
